Pol eta inh-1: DNA polymerase eta (human) inhibition. Q9Y253. recombinant Pol eta, fluorescent DNA replication assay. 1.2% of 390,000 active. AID 588591. Potency, µM (highest dose often 114 µM), for inactives: top-dose activity change, negative = inhibition, most hits filed as inhibitors; also: potency is read from the fitted curve at half-maximal effect; % is scaled to controls: 0 for no effect and ±100 for the full control effect
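Pol eta (10 nM) was preincubated with compounds for 15 min at room temperature, after which fluorescent replication substrate (50 nM final) was added to start the reaction. Fluorescence was read kinetically at 0 and 10 min.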
POLB inh: DNA polymerase beta (human) inhibition; P06746; Pol beta primer extension/strand displacement, fluorescence kinetic; Potency, µM (top dose mostly 114 µM), for the others: top-dose activity change, negative = inhibition, actives largely listed as inhibitors; 1.3% of 340,000 active; also: potency is read from the fitted curve at half-maximal effect; % is scaled to controls: 0 for no effect and ±100 for the full control effect
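Human Pol beta at 10 nM; strand-displacement substrate 50 nM final. Compound exposure 15 min at room temperature before start, reaction 10 min at room temperature.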
WRN helicase inh: inhibitors of human WRN helicase | Q14191 | WRN helicase unwinding, fluorescent forked duplex, kinetic | Potency, µM (top dose mostly 114 µM), for inactives: top-dose activity change, negative = inhibition, hits mostly inhibitors | 0.46% of 360,000 active; also: potency is read from the fitted curve at half-maximal effect; % is scaled to controls: 0 for no effect and ±100 for the full control effect; nearly all actives have a fitted effect of over 55% in size
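Primary qHTS, 1536-well format. 20 nM WRN + compound, 15 min RT; start with 100 nM forked fluorophore/quencher duplex, 2 mM ATP (final); kinetic read ex 525/em 598 nm.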
PI5P4Ka inh: PI5P4K alpha (human) kinase inhibition; AID 652105; P48426; max response, %; PI5P4Kalpha enzyme, ADP-Glo luminescence, 60 min; stronger effect = lower value; 1.2% of 330,000 active; active = max response of -50% or lower; inconclusive = between -30% and -50%; inactive = -30% or higher; also: value at the top dose of about 77 µM; % is scaled to controls: 0 for no effect and ±100 for the full control effect
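ADP-Glo luminescence end-point read after a 60 min room-temperature kinase reaction of PI5P4Kalpha plus substrate, initiated with ATP at 5 microM final. Buffer: 0.038 M HEPES pH 7.4, EGTA, 0.1% CHAPS, 5% DMSO.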
POLI inh: inhibitors of human DNA polymerase iota; Q9UNA4; Pol iota fluorescent replication assay, 10 min; Potency, µM (top dose mostly 115 µM), without a hit: at the top dose activity, negative = inhibition, actives largely listed as inhibitors; 1% of 390,000 active; AID 588590; also: potency is read from the fitted curve at half-maximal effect
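Fluorescent replication assay read twice, at 0 min and 10 min after adding 50 nM (final) substrate. Enzyme (10 nM) and compounds were first incubated 15 min at room temperature; enzyme-free buffer wells were negative controls.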
Pol kappa inh-1: blocks human DNA polymerase kappa activity. Q9UBT6. purified Pol kappa, fluorescent DNA synthesis assay, 10 min. Potency, µM (doses to about 107 µM), inactives show at the top dose activity, negative = inhibition, usual class: inhibitors. 0.53% of 400,000 active; also: potency is read from the fitted curve at half-maximal effect; % is scaled to controls: 0 for no effect and ±100 for the full control effect
Target sequence (Q9UBT6 whole entry, looked up): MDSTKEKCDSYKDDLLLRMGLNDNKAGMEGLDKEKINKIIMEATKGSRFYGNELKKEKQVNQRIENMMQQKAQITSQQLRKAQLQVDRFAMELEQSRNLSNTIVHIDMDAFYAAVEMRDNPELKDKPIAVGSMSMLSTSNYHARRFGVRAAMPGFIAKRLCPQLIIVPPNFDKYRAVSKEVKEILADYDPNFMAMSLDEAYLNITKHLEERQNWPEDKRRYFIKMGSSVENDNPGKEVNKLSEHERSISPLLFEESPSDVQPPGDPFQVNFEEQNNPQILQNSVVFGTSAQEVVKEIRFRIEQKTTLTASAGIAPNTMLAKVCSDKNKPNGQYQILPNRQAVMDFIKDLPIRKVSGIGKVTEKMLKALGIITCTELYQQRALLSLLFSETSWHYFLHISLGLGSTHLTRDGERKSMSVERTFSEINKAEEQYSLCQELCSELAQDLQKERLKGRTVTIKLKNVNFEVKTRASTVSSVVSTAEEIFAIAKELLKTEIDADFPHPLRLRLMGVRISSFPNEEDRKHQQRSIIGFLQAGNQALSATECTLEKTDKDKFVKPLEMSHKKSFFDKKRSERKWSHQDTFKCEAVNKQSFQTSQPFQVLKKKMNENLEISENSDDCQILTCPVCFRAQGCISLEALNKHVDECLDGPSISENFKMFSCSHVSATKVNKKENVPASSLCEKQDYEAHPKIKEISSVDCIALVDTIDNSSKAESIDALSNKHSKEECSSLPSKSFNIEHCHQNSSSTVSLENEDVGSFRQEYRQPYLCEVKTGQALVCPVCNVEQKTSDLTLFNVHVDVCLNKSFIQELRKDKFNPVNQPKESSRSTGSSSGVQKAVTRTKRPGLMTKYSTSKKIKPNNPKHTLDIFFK
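Enzyme at 10 nM met test compounds for 15 min at room temperature. Substrate addition (50 nM final) began the reaction, which was monitored by fluorescence at 0 and 10 min.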
TbPGK inh: validation of Trypanosoma brucei phosphoglycerate kinase inhibitors; shares compounds with Pol kappa inh-1; Potency, µM (top dose mostly 57.5 µM), for inactives: at the highest dose activity change, negative = inhibition, most hits filed as inhibitors; AID 686980; TbPGK coupled GAPDH assay, Kinase-Glo luminescence; 79% of 500 active; also: potency is read from the fitted curve at half-maximal effect; % is scaled to controls: 0 for no effect and ±100 for the full control effect; nearly all actives have a fitted effect of over 65% in size
Pol iota confirm: Confirm cherry-picked inhibitors of human polymerase iota; Pol iota primer extension, TAMRA/BHQ fluorescence; AID 720496; Potency, µM, hits mostly inhibitors; 77% of 1,500 active; shares compounds with Pol kappa inh-1; also: potency is read from the fitted curve at half-maximal effect
Pol kappa inh-2: Pol kappa (human) inhibition, cherry-pick confirmation | purified Pol-kappa, fluorescent strand-displacement substrate | shares compounds with Pol eta inh-1 | Potency, µM, hits mostly inhibitors | 76% of 920 active; also: potency is read from the fitted curve at half-maximal effect
Pol eta inh-2: Pol eta (human) inhibition, cherry-pick confirmation; Potency, µM, most hits filed as inhibitors; shares compounds with Pol eta inh-1; AID 720502; Pol eta primer extension, TAMRA/BHQ fluorescence, 10 min; 64% of 2,600 active; also: potency is read from the fitted curve at half-maximal effect
An asterisk follows results filed as active; ? = inconclusive; nt = no result shown; [ ] = another dose, or the depositor's remark. Compounds with a hit are over-represented: about 2.8% of the library has one in this group of screens. Unless noted, calls follow the shape of the dose curve; as a rule, active = well fitted curve in the direction sought with a large enough effect; inconclusive = small, poorly fitted or top-dose-only effect, or another doubt; inactive = no such curve, though single readings can be large; an effect the other way counts as inactive or inconclusive.

SMILES | Pol eta inh-1 | POLB inh | WRN helicase inh | PI5P4Ka inh | POLI inh | Pol kappa inh-1 | Pol iota confirm | Pol eta inh-2 | others
O=C(NCCNC(=O)c1ccc([N+](=O)[O-])cc1)c1ccncc1 | -9% | 17% | -32%[57.1 µM] | 1 | 76% | 0% | nt | nt
CCCCN(C(=O)c1cc(-c2ccco2)nc2ccccc12)c1c(N)n(CCC)c(=O)[nH]c1=O | 20µM* | nt | ? | -73* | 25µM* | 79µM* | 34* | 48* | Pol kappa inh-2=38*
Cc1c(NC(=O)COC(=O)c2cccn2C)c(=O)n(-c2ccccc2)n1C | -23% | nt | -2% | -1 | 7% | -9% | nt | nt
O=C(CSc1nnc(SCc2ccc(Cl)cc2)s1)N/N=C/c1c[nH]c2ccccc12 | 3.2µM* | 8.9µM* | ? | -14 | 10µM* | ? | 8.4* | 19*
O=C(Nc1ccccc1)Nc1ccc(C(=O)N2CCCC2)cc1 | -2% | 24% | -12% | -26 | -27% | -16% | nt | nt | TbPGK inh=16µM*
CCc1ccc(-c2cc(C)no2)cc1S(=O)(=O)NCc1ccc(OC)cc1 | -2% | -1% | nt | nt | 4% | -4% | nt | nt
Cc1ccc2ccc3c(c2n1)NS(=O)(=O)c1ccc(C(F)(F)F)cc1-3 | nt | nt | nt | nt | ? | -13% | nt | nt
O=C(O)c1ccc(-c2ccc(Cl)cc2Cl)o1 | 6% | 17% | 5% | ? | 3% | -10% | nt | nt
COc1ccc(/C=N/Nc2ncc(Br)cn2)c(OC)c1 | 28µM* | 4.5µM* | ? | ? | -4% | 5% | 42* | nt | Pol kappa inh-2=15*
CC(=O)Nc1ccc(Nc2nc(-c3cc4ccccc4oc3=O)cs2)cc1 | 9% | 0% | -2% | ? | 145% | 3% | nt | nt
CC(/C=C/c1ccc(N(C)C)cc1)=N\N=C(/N)SC1CC(=O)N(c2ccc(C(=O)O)cc2)C1=O (stereo not drawn) | 45µM* | 4% | -20% | -23 | 15% | -14% | 67* | ? | Pol kappa inh-2=42*
COc1cc(/C=N/NC(=O)C2=NNC(=O)C2C)ccc1O (stereo not drawn) | -12% | 5% | -11% | 1 | 6% | -3% | nt | nt
N#CC1=C(N)N(c2cccc(Cl)c2)C2=C(C(=O)CCC2)C1c1cc(CN2CCOCC2)cs1 (stereo not drawn) | -9% | 11% | nt | nt | 5% | -18% | nt | nt
COc1ccc(N2CC(O)=C(c3nc(-c4ccc(Br)cc4)cs3)C2=N)cc1 | -5% | 11% | -1% | 2 | -3% | 3% | nt | nt
COc1ccc2oc(C(=O)OCC(=O)NCCc3ccccc3)c(C)c2c1 | -13% | nt | 8% | -9 | -14% | -15% | nt | nt
CC(=O)OCC1=C(C(=O)O)N2C(=O)C(NC(=O)C(C)Cn3nc(C)c(Cl)c3C)C2SC1 (stereo not drawn) | 22µM* | ? | -6%[11.6 µM] | -3 | ? | ? | nt | 48* | TbPGK inh=16µM*
CCCCN(C(=O)c1cc2c(s1)CCC2)c1c(N)n(CCC)c(=O)[nH]c1=O | 13µM* | nt | ? | ? | 20µM* | ? | 60* | 76* | Pol kappa inh-2=?
CCOc1cc(/C=N/NC(=O)c2ccc(-c3csc(Nc4ccc(C)cc4)n3)cc2)ccc1OCC(=O)O | 18µM* | 5µM* | 50µM* | ? | 8.9µM* | 32µM* | 30* | 76* | TbPGK inh=12µM*;Pol kappa inh-2=19*
CC(=O)NC1=NC(=O)/C(=C/c2cc(C)n(-c3cccc(C(=O)O)c3)c2C)S1 | 4µM* | 6.3µM* | 45µM* | ? | 14µM* | 40µM* | 9.5* | 11* | TbPGK inh=6.5µM*;Pol kappa inh-2=8.4*
CCOC(=O)N1CCN(S(=O)(=O)c2ccc3c4c(cccc24)C(=O)N3)CC1 | -19% | 2% | 0% | -5 | 123% | 0% | nt | nt
CC(NC1=CC(=O)c2cccnc2C1=O)C(O)c1ccccc1 (stereo not drawn) | 16µM* | nt | ? | 5 | 4.5µM* | -9% | 19* | 24*
CCN(CC)c1ccc2nc3ccc(N)cc3[n+](-c3ccccc3)c2c1 | ? | nt | 4.7µM* | ? | 79µM* | 22µM* | 19* | 76* | TbPGK inh=13µM*;Pol kappa inh-2=47*
COc1ccc(NC(=O)Cn2c(=O)n(Cc3ccco3)c(=O)c3cc(OC)c(OC)cc32)cc1 | -10% | 0% | nt | nt | -10% | 14% | nt | nt
CN(C)/C=C/C=C1C(=O)CCCC1=O | 10µM* | 20µM* | ? | -1 | 1.1µM* | 79µM* | 67* | 38*
CC(=O)c1ccc(S(=O)(=O)Nc2ccc(-c3ccc(N4CCCCCC4)nn3)cc2)cc1 | -11% | -2% | nt | nt | 11% | -1%[60.1 µM] | nt | nt
Cc1nn(C(C)C(=O)NC2C(=O)N3C(C(=O)O)=C(CSc4nnnn4C)CSC23)cc1Cl (stereo not drawn) | 20µM* | 25µM* | -12%[11.6 µM] | -5 | 16µM* | ? | nt | ? | TbPGK inh=-25%
CCOC(=O)C1=C(C)N=c2s/c(=C/c3cccc([N+](=O)[O-])c3O)c(=O)n2C1c1ccc(OC)cc1OC (stereo not drawn) | 50µM* | 1% | -32%[11.6 µM] | -55* | ? | -7% | 75* | 76*
CCOC(=O)c1cc(NC(=O)Nc2ccc(Br)cc2)c(C)nc1C | -13% | 0% | -2% | 15 | 15% | -1% | nt | nt
CCC(c1nnc(SCC(=O)Nc2ccc(C(=O)N(C)C)cc2)n1Cc1ccccc1)N(C)C (stereo not drawn) | -24% | 1% | -20% | 13 | 6% | -12% | nt | nt
Cc1cc(CC(=O)O)c2oc(-c3ccoc3)cc(=O)c2c1 | 8.9µM* | nt | ? | -22 | ? | 40µM* | 34* | 7.6*
